# Compound activity: PubChem, Broad Institute
# EZH2 inh = EZH2/PRC2 methyltransferase inhibitors, primary screen, biochemical, DELFIA time-resolved fluorescence, single point | Histone-lysine N-methyltransferase EZH2 (Homo sapiens), Q15910 | PRC2 H3K27 methylation, DELFIA TRF, 1 h | inhibition, % at 12.5 µM | 57,000 compounds, 0.35% hits | AID 651548, 2012;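 active = mean inhibition of replicates at least 50% and every single replicate also reaching 50%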;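 note: dimethyl H3K27 on biotinylated H3 21-44 peptide detected by antibody; plate controls were median neutral control wells for no effect and median positive control wells for full effect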
# Target sequence (Q15910 whole entry, looked up): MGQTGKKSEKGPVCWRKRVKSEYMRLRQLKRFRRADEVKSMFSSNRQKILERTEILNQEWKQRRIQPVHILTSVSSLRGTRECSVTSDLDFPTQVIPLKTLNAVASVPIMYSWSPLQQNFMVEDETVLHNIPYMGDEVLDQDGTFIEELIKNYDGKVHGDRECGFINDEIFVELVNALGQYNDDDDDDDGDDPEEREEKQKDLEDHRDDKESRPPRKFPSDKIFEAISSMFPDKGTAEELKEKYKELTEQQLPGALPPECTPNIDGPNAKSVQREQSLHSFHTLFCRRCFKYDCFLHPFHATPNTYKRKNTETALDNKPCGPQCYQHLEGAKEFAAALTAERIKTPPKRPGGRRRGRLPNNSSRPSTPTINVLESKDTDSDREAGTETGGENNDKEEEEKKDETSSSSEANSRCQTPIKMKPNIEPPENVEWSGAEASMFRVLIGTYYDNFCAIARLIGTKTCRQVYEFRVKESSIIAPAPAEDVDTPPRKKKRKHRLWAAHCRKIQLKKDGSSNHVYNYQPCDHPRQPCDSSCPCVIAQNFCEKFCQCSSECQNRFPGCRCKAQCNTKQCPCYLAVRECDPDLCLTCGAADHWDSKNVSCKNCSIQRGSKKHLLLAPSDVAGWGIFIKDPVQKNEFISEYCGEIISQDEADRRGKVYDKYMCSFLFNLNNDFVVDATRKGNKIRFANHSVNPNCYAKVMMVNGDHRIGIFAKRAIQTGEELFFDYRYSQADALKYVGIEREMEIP
# Starred values were filed as active, the others as inactive. This is one part of a sample in which hits are shown more often than they occur.
SMILES,EZH2 inh
CC(C)COC(=O)N(C)C[C@H]1OCc2ccccc2-c2c(n(C)c3ccccc23)C(=O)N([C@@H](C)CO)C[C@@H]1C,-14
COc1cc(O)c(C(=O)/C=C/c2ccc(OC)c(OC)c2)c(OC)c1,9
C=C1CCC2[C@](C)(CCC[C@]2(C)C(=O)O)[C@H]1CC/C(C)=C/C(=O)O (stereo partly specified),-17
CO[C@H]1CN(C)C(=O)c2ccc(NS(=O)(=O)c3c(C)noc3C)cc2OC[C@@H](C)NC[C@@H]1C,-5
C=CCOC(=O)C1=C[C@H](c2coc3ccccc3c2=O)C[C@H](OCc2ccc(CO)cc2)O1,0
COc1cc(C2Oc3c(O)ccc([C@@H]4Oc5cc(O)cc(O)c5C(=O)[C@H]4O)c3C2CO)ccc1O (stereo partly specified),17
CC(Sc1nc2ccccc2[nH]1)C(=O)Nc1cccc(Cl)c1 (stereo unspecified),2
C=CCNC(=O)[C@H]1[C@@H]2C(=O)O[C@@H](c3ccccc3)[C@@H](c3ccccc3)N2[C@@H](c2ccccc2OCCO)[C@]12C(=O)Nc1ccc(C#CC3(O)CCCCCC3)cc12,-27
O=[N+]([O-])c1cccc(S(=O)(=O)NCCOc2cccc(Cl)c2Cl)c1,1
CCOC(=O)c1c(NC(=O)CCN2CCC(C)CC2)sc2c1CC(C)(C)OC2,5
CCCC#Cc1cnc2c(c1)C(=O)N([C@@H](C)CO)C[C@@H](C)[C@H](CN(C)C(=O)CN1CCOCC1)O2,6
COc1cc(/C=C/C(=O)O[C@@H]2C[C@@](O)(C(=O)O)C[C@@H](O)[C@@H]2O)ccc1O,90*
Cc1ccc(NC(=O)CCC(=O)c2ccc(Oc3ccccc3)cc2)cc1,52*
COc1ccccc1CNC(=O)C[C@H]1C[C@H]2c3cc(NC(=O)c4cccnc4)ccc3O[C@H]2[C@@H](CO)O1,13
COC(=O)CCCCCCC(=O)N/N=C/c1ccc(Oc2ccccc2)cc1,-3
Cc1ccc(NS(=O)(=O)c2cccc(C(=O)Nc3ccccc3C(=O)O)c2)cc1,23
COC(=O)c1ccc(C2C(Oc3ccc(OC)cc3)C(=O)N2Cc2ccc(F)cc2)cc1 (stereo unspecified),51*
CO[C@H]1CN(C)C(=O)c2ccc(NC(=O)c3ccc4c(c3)OCO4)cc2OC[C@@H](C)N(CCC(F)(F)F)C[C@@H]1C,-10
O=C(Oc1ccc([C@@H]2Oc3cc(O)cc(O)c3C[C@H]2O)cc1O)c1cc(O)c(O)c(O)c1,99*
Cc1ccc(S(=O)(=O)N[C@H]2C=C[C@H](CC(=O)NCCCN(C)C)O[C@H]2CO)cc1,1
COc1ccc(S(=O)(=O)N(C)CC(N)=O)cc1,10
COc1ccccc1N(CC(=O)N(C)C)S(=O)(=O)c1ccc(C)cc1,-9
CC(C)=CCc1cc(/C=C2\OC(=O)C(c3cc4c(cc3O)OC(C)(C)CC4)C2=O)ccc1O (stereo unspecified),78*
CO[C@H]1CN(C)C(=O)c2cc(NC(=O)c3nc4ccccc4s3)ccc2OC[C@H](C)N(Cc2cncnc2)C[C@@H]1C,4
O=C(C[C@H]1CC[C@H](NC(=O)c2ccncc2)[C@@H](CO)O1)NCC1CC1,-1
SMILES,EZH2 inh
O=C(CCCN1C(=O)c2ccccc2C1=O)Nc1ccc2ccccc2c1,-14
C[C@H](CO)N1C[C@H](C)[C@@H](CN(C)Cc2ccccc2)Oc2cc(/C=C/c3ccccc3)ccc2S1(=O)=O,-1
COc1ccc(-c2coc3c(OC)c(O)ccc3c2=O)cc1,1
CNC[C@H]1Oc2ccc(NC(=O)NC(C)C)cc2CC(=O)N([C@H](C)CO)C[C@@H]1C,-6
Cc1ccc(-c2nnc(SCc3ccccc3C#N)n2-c2ccccc2)cc1Cl,17
C[C@@H]1CN([C@H](C)CO)S(=O)(=O)c2ccc(Br)cc2O[C@H]1CN(C)Cc1cccc(C(=O)O)c1,1
O=C(C[C@H]1C[C@@H]2c3cc(NC(=O)Nc4ccccc4F)ccc3O[C@@H]2[C@H](CO)O1)NC1CCCC1,29
C[C@@H]1CC[C@]2(C)[C@H](CC[C@@H](O)[C@]2(C)O)[C@@]1(C)CC/C(=C/CO)CO,87*
CCSc1ccccc1C(=O)Nc1ccc(S(=O)(=O)Nc2ncccn2)cc1,2
CO[C@@H]1CN(C)C(=O)c2ccc(NC(=O)Nc3ccc4c(c3)OCO4)cc2OC[C@@H](C)N(C(C)=O)C[C@H]1C,-1
COc1ccc2c(c1)c(CC(=O)OCc1ccccn1)c(C)n2C(=O)c1ccc(Cl)cc1,56*
CC(C)c1onc(-c2c(Cl)cccc2Cl)c1COc1ccc(/C=C/c2cccc(C(=O)O)c2)c(Cl)c1,73*
COc1ccccc1NC(=O)C(Cc1ccccc1)N1C(=O)C2C3c4ccccc4C(c4ccccc43)C2C1=O (stereo unspecified),-2
CC(C)CC(=O)c1c(O)cc(O)cc1OC1OC(COC(=O)c2cc(O)c(O)c(O)c2)C(O)C(O)C1O (stereo unspecified),94*
O=C(Nc1ccc2c(c1)[C@H]1C[C@@H](CC(=O)N3CCc4ccccc4C3)O[C@@H](CO)[C@H]1O2)c1ccc2c(c1)OCO2,-2
O=C(C[C@@H]1C[C@@H]2c3cc(NC(=O)Nc4ccccc4)ccc3O[C@@H]2[C@@H](CO)O1)NCc1cccnc1,-16
O=C(CCCCCCC(=O)Nc1ccccc1O)N/N=C/c1ccc(N(c2ccccc2)c2ccccc2)cc1,15
CC(C)(C)Nc1nc(SCC(N)=O)nc(N2CCOCC2)n1,-3
CO[C@@H]1CN(C)C(=O)c2cc(NC(=O)NC(C)C)ccc2OC[C@@H](C)NC[C@@H]1C,16
C[C@H](CO)N1C[C@H](C)[C@H](CN(C)Cc2ccc(-c3ccccc3)cc2)Oc2ccc(NS(=O)(=O)c3cccs3)cc2C1=O,25
O=C(N/N=C/Cc1ccccc1)c1ccccn1,7
Cc1c(CCC(=O)O)c(=O)oc2cc(OCC(=O)O)ccc12,-22
Cc1ccc(S(=O)(=O)N(C(=O)C2CCCCC2)c2ccc3oc(=O)sc3c2)c(C)c1,54*
O=S(=O)(NCCCCCCc1ccccc1)c1cccc2c(Cl)cccc12,55*
Cc1ccc(S(=O)(=O)N(C)C[C@H]2Oc3c(NC(=O)C4CCOCC4)cccc3C(=O)N([C@@H](C)CO)C[C@H]2C)cc1,1
SMILES,EZH2 inh
NCCCCCCNS(=O)(=O)c1cccc2c(Cl)cccc12,-11
C[C@H]1CN([C@@H](C)CO)C(=O)Cc2cc(NC(=O)Nc3ccc(F)cc3)ccc2O[C@H]1CN(C)CC1CC1,1
C[C@H]1CN([C@@H](C)CO)S(=O)(=O)c2ccc(/C=C/c3ccccc3)cc2O[C@@H]1CN(C)Cc1ccc(C(=O)O)cc1,53*
COCC#Cc1cnc2c(c1)C(=O)N([C@@H](C)CO)C[C@@H](C)[C@@H](CN(C)C(=O)Nc1cccc(F)c1)O2,-7
CO[C@H]1CN(C)C(=O)c2ccc(NS(=O)(=O)c3ccccc3)cc2OC[C@H](C)N(Cc2cccnc2)C[C@@H]1C,-18
CC1OC(Oc2ccc(-c3cc(=O)c4c(O)cc(OC5OC(CO)C(O)C(O)C5O)cc4o3)cc2)C(O)C(O)C1O (stereo unspecified),9
